The list is not random: actives were taken first. Their share in the collection is about 3.4%.
GPR151 activ = activators of human GPR151. Q8TDV0. activation, % at 11.2 µM. AID 1508602. PathHunter beta-arrestin GPR151 cells, luminescence. hit rate 1% among 650,000; in the data active means activation above about 4.9%;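 further: 0% = median of compound wells and 100% = cells with positive control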
Target sequence (Q8TDV0 whole entry, looked up): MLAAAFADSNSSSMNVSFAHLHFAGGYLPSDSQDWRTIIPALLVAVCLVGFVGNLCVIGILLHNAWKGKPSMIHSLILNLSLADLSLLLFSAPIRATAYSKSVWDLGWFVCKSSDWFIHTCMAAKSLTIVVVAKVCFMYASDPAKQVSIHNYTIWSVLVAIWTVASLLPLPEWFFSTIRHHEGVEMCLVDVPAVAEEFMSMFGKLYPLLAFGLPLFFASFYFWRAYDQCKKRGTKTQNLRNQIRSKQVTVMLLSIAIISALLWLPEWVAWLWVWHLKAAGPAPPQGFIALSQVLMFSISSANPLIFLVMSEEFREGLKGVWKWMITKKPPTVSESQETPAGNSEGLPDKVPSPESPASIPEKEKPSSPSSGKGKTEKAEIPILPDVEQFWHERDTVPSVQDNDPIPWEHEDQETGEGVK
TEAD-YAP block = TEAD-YAP interaction inhibition; HEK-TIYL cells, TEAD-Gal4/YAP UAS-luciferase luminescence; inhibition, % at 9.12 µM; hit rate 1.4% among 640,000; in the data active means inhibition above about 32%;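 further: 0% = median of test compound wells and 100% = reference inhibitor wells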
FBW7 activator = human FBW7 E3 ligase activation, primary screen; AlphaScreen FBW7–phospho-cyclin E peptide binding, activator screen; normalized activity (activation), % at 26.1 µM; hit rate 0.13% among 650,000; in the data active means normalized activity above about 1.9%;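 further: purified mutant Fbw7 with reduced substrate affinity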
MITF inh = inhibitors of human MITF; AID 1259374; inhibition, % at 2.6 µM; AlphaScreen MITF homodimerization, bead proximity signal; hit rate 0.91% among 650,000; in the data active means inhibition above about 50%;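 further: 0% = vehicle wells with protein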
Starred values were filed as active, the others as inactive; . = not tested or not shown; ! = not active in a repeat.

SMILES	GPR151 activ	TEAD-YAP block	FBW7 activator	MITF inh
COc1cccc(OC)c1C(=O)Nc1ccc(I)cc1Cl	-1	-6	0	-25
COc1ccc(C2CC(=O)N(Cc3cccc(F)c3)c3ccccc3S2)cc1OC (stereo not drawn)	1	13	0	1
Oc1ccc(Nc2nc(-c3ccc(O)c(O)c3)cs2)cc1	0	-78	0	54*
O=C(O)CCC/C=C\C[C@@H]1[C@@H](/C=C/[C@@H](O)COc2cccc(C(F)(F)F)c2)[C@H](O)C[C@@H]1O	4	.	.	-5
Cc1ccc(NC(=O)c2cnc(SCC(=O)N3CCCC3)n(C)c2=O)cc1	-4	-9	0	14
CCN1\C(=C/C=C(C)/C=C/c2sc3ccccc3[n+]2CC)Sc2ccccc21	2	66*	11*	-24
COc1cc(/C=N/NC(=O)COc2ccc(C)cc2C)ccc1O	0	-8	1.9*	-14
COc1ccccc1NC(=O)Cn1cnc2sc(C(=O)N3CCN(c4ccccc4OC)CC3)c(C)c2c1=O	-1	10	2.1*	14
Cc1ccc(-c2ccc(-c3nnc(N)o3)s2)s1	-4	-24	2.3*	-3
Cc1nn(C)c(C)c1CCC(=O)NCCN1Cc2ccccc2OC(c2ccsc2)C1 (stereo not drawn)	0	1	0	18
CCN(CC)c1nc(Nc2ccc(-n3ccnc3)cc2)nc(Nc2cc(OC)c(OC)c(OC)c2)n1	-1	75*	0	12
Fc1cccc(Oc2ncnc3c2cnn3-c2cccc(Cl)c2)c1	-1	-3	0	-8
CC(C)n1cnc2c(NCCO)nc(-c3cccc(N)c3)nc21	4	-5	0	12
Cc1ccc(C2C(C#N)=C(SCC(=O)Nc3cccc(C)c3C)NC3=C2C(=O)CCC3)o1 (stereo not drawn)	1	64*	0	-12
COc1cc(Nc2nc(N3CCN(c4ccccn4)CC3)nc3c2ncn3CCN2CCCC2=O)cc(OC)c1OC	0	33*	0	4
COC(=O)Cc1c(C)c2c(OCC(=O)c3cccc([N+](=O)[O-])c3)cc(C)cc2oc1=O	3	-11	0	-3
Nc1ccc2nc(/C=C/c3ccccc3)[nH]c2c1	-9	15	0	10
COc1ccc(C(C)=O)cc1CSc1nc2ccccc2c(=O)n1NC(=O)c1ccccc1	-1	-15	0	7
O=C(N/N=C/c1cc(Br)ccc1O)c1ccc(O)cc1O	0	72*	-1	22
C=CCN(CC=C)C(=O)CC1C(=O)NCCN1Cc1ccc(OC)c(OC)c1 (stereo not drawn)	0	4	0	-1
Cc1cccc(Nc2nc(-c3ccc(O)c(O)c3)cs2)c1	-1	-55	0	5
CCOC(CNC(=O)c1c[nH]c2ccc(S(=O)(=O)N3CCc4ccccc43)cc2c1=O)OCC	2	19	0	4
O=C(NCCn1ncc2c(N3CCN(c4ccccc4)CC3)ncnc21)c1ccccc1F	0	48*	0	-12
COCc1cc(CN2CCN(c3ccccc3OC)CC2)c(O)c2ncccc12	4	42*	0	107*
O=C(c1ccco1)N1CCN(C(=O)N2c3ccccc3Sc3ccccc32)CC1	0	51*	0	22
SMILES	GPR151 activ	TEAD-YAP block	FBW7 activator	MITF inh
O=C(Cc1ccccc1)Nc1cc(C(=O)O)cc(C(=O)O)c1	-1	3	0	-17
CC1CCCN(S(=O)(=O)c2ccc(NC(=O)/C=C/c3ccco3)cc2)C1 (stereo not drawn)	-1	41*	0	-6
Cn1c(=O)c2c(nc(Cl)n2Cc2cccc(C(F)(F)F)c2)n(C)c1=O	1	37*	0	18
CC(C)n1cnc2c(Nc3ccccc3)nc(-c3ccc(C(=O)NC4CC4)cc3)nc21	-1	32*	0	-20
Oc1cc(O)c2c(c1)O[C@H](c1ccc(O)c(O)c1)[C@@H](O)C2	0	-7	0	57*!
Cc1nc(N2CCCCCC2)c2c3c(sc2n1)CCCC3	-1	0	0	17
O=C(CSc1ccc(Sc2ccc(SCC(=O)NC3CC3)cc2)cc1)NC1CC1	1	34*	1	11
O=Cc1s/c(=N\S(=O)(=O)c2ccccc2)n(CCCCl)c1Cl	-2	45*	0	0
COc1cc(CN2CCC(O)CC2)cc(Br)c1O	0	-8	0	39
CCOCCOC(=O)c1[nH]c2c(c1C)C(=O)CC(c1ccc(OC)c(OC)c1)C2 (stereo not drawn)	0	21	0	9
O=S(=O)(NCC(c1cccs1)S(=O)(=O)c1ccccc1)c1cccs1 (stereo not drawn)	-1	2	0	-2
Cc1ccc(C)n1-c1ccc(C(=O)O)cc1O	-1	-10	-1	62*
COc1ccc(N(C)S(=O)(=O)c2ccc3c(c2)oc(=O)n3C)cc1	1	3	0	20
CC1=NN(c2ccc(C(=O)O)cc2)C(=O)/C1=C\c1ccc([N+](=O)[O-])o1	-1	6	0	71*
CCOC(=O)c1sc2nc3c(c(-c4ccc(C)o4)c2c1N)CCCC3	3	0	0	-13
O=C1CCCN1CCCNc1nc(Nc2cnccn2)nc2c1ncn2C1CCCCC1	-2	35*	0	6
CC1=C(C(=O)Nc2ccccc2F)C(c2ccsc2)C2=C(CC(C)(C)CC2=O)N1 (stereo not drawn)	0	55*	0	-3
Cc1ccc(Cl)c(OCCN2CCNCC2)c1	0	-9	0	5
CCN(CC(=O)N1CCN(c2ccc(F)cc2)CC1)S(=O)(=O)c1ccc(Cl)cc1	0	4	0	17
Nc1nc2ccccc2n1C(=O)c1ccc(F)cc1	-5	52*	0	1
O=C(/C=C/c1ccc(F)cc1)Nc1ccccn1	-8	57*	0	11
COC(=O)c1c(N2C(N)=C(C#N)C(c3ccccc3)C3=C2CCCC3=O)sc2c1CCCC2 (stereo not drawn)	0	54*	0	-4
COc1ccc(CN2CCC(CNc3c4c(nc5ncnn35)CCC4)CC2)cc1	0	26	0	16
CC1(C)CC(=O)C2=C(C1)NC(=S)NC2c1cccc(F)c1 (stereo not drawn)	0	52*	0	-1
Cc1ccc(NC(=O)c2cnn(-c3ccccc3)c2NC(=O)c2ccccc2)cc1	2	7	0	5
SMILES	GPR151 activ	TEAD-YAP block	FBW7 activator	MITF inh
CCOc1ccccc1NC(=O)CSc1nc2ccc(OC)cc2cc1C#N	0	48*	0	-5
COc1ccc(S[C@@H]2C[C@@H](C(=O)N(C)Cc3ccn[nH]3)N(Cc3ccncc3)C2)cc1	-1	-6	0	10
Cc1ccc([N+](=O)[O-])c(OCCOCCN2CCOCC2)c1	1	-7	0	-5
COc1ccccc1-n1c(SCC(=O)Nc2ccccc2F)nnc1-c1cccnc1	-1	58*	0	-5
Cc1c(NC(=O)COC(=O)c2ccc(N3CCCC3=O)cc2)c(=O)n(-c2ccccc2)n1C	-1	-2	0	7
Oc1cccc(-c2cnn3c(NCc4ccco4)ccnc23)c1	0	89*	-1	-17
C/C(=N\NC(=O)c1n[nH]c2c1CCC2)c1ccco1	0	52*	0	4

High-throughput results deposited in PubChem BioAssay by The Scripps Research Institute Molecular Screening Center.
